Growth data for eleven compounds are collected here from PubChem BioAssay (NCI).

About 83,000 compounds went through this panel and 20% of them were active in at least one assay; those are over-represented in the sample as a whole.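 Plates (96-well) were seeded with cells, treated with compound at one concentration, and incubated for 48 hours before percent growth was determined.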 A number with no mark means an inactive call. Active and inactive are the calls of the source. The calls were made as follows: active = growth percent below 10; inactive = the rest.

Common to all, as to experiment: NCI-60 one-dose screen, 48 h (100 = growth as untreated, 0 = no growth, -100 = all killed)
Holding throughout (conditions): 10 µM unless noted

Experiment [1] has as its system SK-MEL-2 melanoma.
Experiment [2] relates to EKVX NSCLC.
Experiment [3] has as its system SN12C renal.
Experiment [4] relates to UO-31 renal.
In experiment [5] the test system is TK-10 renal.
In experiment [6] the test system is ACHN renal.
In experiment [7] the test system is A498 renal.
The subject of experiment [8] is CCRF-CEM leukemia.
Experiment [9] concerns MOLT-4 leukemia.
The subject of experiment [10] is SR leukemia.

For `O=CN1N=C(c2ccc3c(c2)OCO3)CC1c1cccc(Nc2ccnc3cc(C(F)(F)F)ccc23)c1` (stereo not given), the growth in experiment [1] is 76.1%; in experiment [2], 75.2%; in [3] it was 88.9%; in experiment [4], 63.7%; in [5], 76.9%; in experiment [6], 85.8%. In addition, the growth in experiment [7] was 72.5%; in experiment [8], 66.5%; in [9] it was 53.4%; in experiment [10], 29.9%.

Regarding `CCOC(=O)/C=C1\SC(=Nc2ccc(C#N)cc2)N(CCN2C(=O)/C(=C/C(=O)OCC)SC2=Nc2ccc(C#N)cc2)C1=O`, the growth is 80.8% in experiment [1]; 35.2% in experiment [2]; 24.2% in [3]; 56.6% in experiment [4]; 87.4% in [5]; 78.6% in [6]. Further, the growth in experiment [7] is 63.7%; in experiment [8] it was 1.57% (active); in [9] it was 9.39% (active); in experiment [10], 1.69% (active).

Consider `COc1ccc2nc(-c3ccc(Cl)cc3)cc(-c3nnc(SCC(=O)Nc4ccc(/C(C)=N\O)cc4)o3)c2c1`, for which the growth in [1] was 63.8%; in experiment [2], 35.4%; in experiment [3] it was -7.09% (active); in experiment [4], 77.8%; in [5], 79.4%; in experiment [6], 65.6%. The growth is 64% in experiment [7], 31.1% in experiment [8], 12.4% in experiment [9] and 6.61% (active) in experiment [10].

Take `O=C(CSC(=S)N1CCCCC1)Nc1ccccc1`: the growth was 92.1% in experiment [1]; 106% in experiment [2]; 106% in experiment [3]; 86.5% in experiment [4]; 85.8% in experiment [5]; 98.8% in experiment [6]. Further, the growth in experiment [7] is 99.5%; in [8], 89.9%; in experiment [9], 86.5%; in experiment [10], 87.1%.

Take `Cc1cccc(NC(=O)c2sc3nc4c(cc3c2N)CN(Cc2ccccc2)CC4)c1C`: the growth in experiment [1] is 30.3%; in [2], 44.1%; in experiment [3], 43.6%; in [4] it was 51%; in [5], 59%; in experiment [6], 52.9%. The growth in experiment [7] is -0.165% (active); in experiment [8] it was 13.9%; in experiment [9] it was 22.5%; in [10], 25.5%.

On to `COc1ccc(Cc2nc(C#N)c(N3CCN(c4ccc(F)cc4)CC3)o2)cc1`, for which the growth was 88.2% in [1]; 93.2% in experiment [2]; 105% in experiment [3]; 81.7% in experiment [4]; 75.1% in experiment [5]; 103% in [6]. For the same compound, the growth in experiment [7] was 103%; in experiment [8], 83.7%; in experiment [9], 87.7%; in [10], 88.9%.

As for `Cc1cc(NC(=O)CNc2nc(Oc3ccc(F)cc3)nc(-c3ccc(F)cc3)n2)ccc1Cl`, the growth is 103% in experiment [1]; 98.6% in [2]; 100% in experiment [3]; 97% in [4]; 96.5% in experiment [5]; 112% in experiment [6]. The growth is 89.3% in [7], 95.3% in [8], 80.1% in experiment [9] and 85.2% in experiment [10].

Consider `Cn1nc(C(F)(F)F)c(-c2cc(C(F)(F)F)cc(C(F)(F)F)c2)c1-c1ccc(OCc2ccc(Cl)cc2)cc1O`, for which the growth in experiment [1] is -34% (active); in [2], 7.7% (active); in experiment [3] it was 7.93% (active); in experiment [4], -1.27% (active); in [5], 9.29% (active); in experiment [6], 7.22% (active). The growth in experiment [7] was -26.9% (active); in experiment [8] it was 6.82% (active); in [9], -11.7% (active); in [10], -4.24% (active).

As to `COC(=O)/C=C/c1cc(OC)c2c(c1)[C@@H](C(=O)OC)[C@H](c1ccc(OC)c(OC)c1)O2`, the growth in experiment [1] was 31.4%; in [2] it was 38.5%; in experiment [3] it was 45.5%; in experiment [4] it was 45.9%; in experiment [5], 64.1%; in [6], 44.4%. Further, the growth is 22.1% in [7], 18.7% in experiment [8], 22.9% in experiment [9] and 26% in experiment [10].

Consider `C=C(C)[C@@H]1CC[C@]2(C(=O)NCCCO)CC[C@]3(C)[C@H](CC[C@@H]4[C@@]5(C)CCCNC(C)(C)[C@@H]5CC[C@]43C)[C@@H]12`, for which the growth in experiment [1] was 94.1%; in experiment [2], 77.5%; in experiment [3] it was 70.9%; in experiment [4], 56.1%; in experiment [5], 91.2%; in experiment [6], 89.5%. Besides, the growth in experiment [7] is 95.8%; in experiment [8], 60.4%; in [9], 30.5%; in experiment [10] it was -19.5% (active).

As for `COc1cc(NC(=O)Nc2cnc(Nc3ccc(N4CCOCC4)cc3)nc2Oc2ccc(F)cc2)cc(OC)c1`, the growth was 101% in [1]; 108% in [2]; 61.8% in experiment [3]; 93% in experiment [4]; 116% in experiment [5]; 99.9% in experiment [6]. Moreover, the growth in experiment [7] is 102%; in experiment [8], 92.9%; in experiment [9], 77.2%; in experiment [10], 66.2%.
